These results are taken from the supplement of paper PMC11001985.

Unmarked numbers belong to inactive results.

Chain of UniProt P17342 (P17342 whole entry): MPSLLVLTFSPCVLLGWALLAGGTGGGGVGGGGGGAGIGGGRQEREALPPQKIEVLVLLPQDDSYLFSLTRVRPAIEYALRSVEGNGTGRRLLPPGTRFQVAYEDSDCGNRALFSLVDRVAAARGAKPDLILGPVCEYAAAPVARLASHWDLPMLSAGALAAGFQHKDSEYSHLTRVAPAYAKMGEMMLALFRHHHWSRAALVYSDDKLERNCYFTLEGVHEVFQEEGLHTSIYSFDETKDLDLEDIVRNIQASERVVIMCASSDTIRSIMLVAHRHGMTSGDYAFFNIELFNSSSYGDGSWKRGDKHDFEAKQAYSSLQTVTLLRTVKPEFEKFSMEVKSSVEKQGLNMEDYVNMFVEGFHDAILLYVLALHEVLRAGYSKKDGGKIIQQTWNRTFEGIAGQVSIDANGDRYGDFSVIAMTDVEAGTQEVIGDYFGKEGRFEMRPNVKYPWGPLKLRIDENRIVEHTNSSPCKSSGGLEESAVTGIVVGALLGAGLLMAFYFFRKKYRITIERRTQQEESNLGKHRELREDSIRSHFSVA
Chain of UniProt Q8N8S7 (Q8N8S7 whole entry): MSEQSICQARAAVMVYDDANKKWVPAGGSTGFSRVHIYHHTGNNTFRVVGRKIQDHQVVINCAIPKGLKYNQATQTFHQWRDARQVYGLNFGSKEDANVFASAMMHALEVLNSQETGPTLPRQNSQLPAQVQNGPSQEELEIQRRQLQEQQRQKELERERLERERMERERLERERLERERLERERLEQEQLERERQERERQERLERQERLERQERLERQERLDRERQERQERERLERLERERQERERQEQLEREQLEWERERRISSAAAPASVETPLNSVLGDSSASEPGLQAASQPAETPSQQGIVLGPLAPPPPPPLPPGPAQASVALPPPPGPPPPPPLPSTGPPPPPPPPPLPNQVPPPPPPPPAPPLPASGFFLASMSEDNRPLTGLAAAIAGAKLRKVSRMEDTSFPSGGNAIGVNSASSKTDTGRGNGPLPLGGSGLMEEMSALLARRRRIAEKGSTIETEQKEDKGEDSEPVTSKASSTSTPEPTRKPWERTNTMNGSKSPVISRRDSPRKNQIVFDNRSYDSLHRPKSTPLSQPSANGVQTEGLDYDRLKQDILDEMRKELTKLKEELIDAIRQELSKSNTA
Chain of UniProt P06576 (P06576 whole entry): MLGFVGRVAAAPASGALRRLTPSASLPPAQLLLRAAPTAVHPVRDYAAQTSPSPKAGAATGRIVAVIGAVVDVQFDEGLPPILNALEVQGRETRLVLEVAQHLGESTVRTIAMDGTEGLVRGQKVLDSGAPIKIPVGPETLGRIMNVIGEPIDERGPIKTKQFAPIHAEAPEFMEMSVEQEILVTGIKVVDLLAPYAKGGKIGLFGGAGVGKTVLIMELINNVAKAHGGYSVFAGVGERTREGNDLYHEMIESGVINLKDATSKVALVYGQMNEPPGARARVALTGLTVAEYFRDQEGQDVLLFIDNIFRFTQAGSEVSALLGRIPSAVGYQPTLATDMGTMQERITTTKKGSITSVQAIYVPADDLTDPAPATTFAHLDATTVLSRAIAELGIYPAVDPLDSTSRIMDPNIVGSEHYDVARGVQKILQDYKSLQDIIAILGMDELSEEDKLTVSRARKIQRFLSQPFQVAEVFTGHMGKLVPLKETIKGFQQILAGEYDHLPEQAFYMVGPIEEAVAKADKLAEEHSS
Chain of UniProt P09758 (P09758 whole entry): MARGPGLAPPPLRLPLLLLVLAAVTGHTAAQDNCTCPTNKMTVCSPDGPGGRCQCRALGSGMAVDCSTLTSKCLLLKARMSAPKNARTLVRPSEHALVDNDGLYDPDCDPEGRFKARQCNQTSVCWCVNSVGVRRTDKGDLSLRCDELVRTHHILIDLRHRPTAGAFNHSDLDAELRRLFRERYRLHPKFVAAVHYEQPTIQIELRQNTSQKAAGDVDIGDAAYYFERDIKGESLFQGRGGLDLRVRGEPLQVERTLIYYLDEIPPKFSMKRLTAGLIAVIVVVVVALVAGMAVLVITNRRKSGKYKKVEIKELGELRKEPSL
Chain of UniProt P05556 (P05556 whole entry): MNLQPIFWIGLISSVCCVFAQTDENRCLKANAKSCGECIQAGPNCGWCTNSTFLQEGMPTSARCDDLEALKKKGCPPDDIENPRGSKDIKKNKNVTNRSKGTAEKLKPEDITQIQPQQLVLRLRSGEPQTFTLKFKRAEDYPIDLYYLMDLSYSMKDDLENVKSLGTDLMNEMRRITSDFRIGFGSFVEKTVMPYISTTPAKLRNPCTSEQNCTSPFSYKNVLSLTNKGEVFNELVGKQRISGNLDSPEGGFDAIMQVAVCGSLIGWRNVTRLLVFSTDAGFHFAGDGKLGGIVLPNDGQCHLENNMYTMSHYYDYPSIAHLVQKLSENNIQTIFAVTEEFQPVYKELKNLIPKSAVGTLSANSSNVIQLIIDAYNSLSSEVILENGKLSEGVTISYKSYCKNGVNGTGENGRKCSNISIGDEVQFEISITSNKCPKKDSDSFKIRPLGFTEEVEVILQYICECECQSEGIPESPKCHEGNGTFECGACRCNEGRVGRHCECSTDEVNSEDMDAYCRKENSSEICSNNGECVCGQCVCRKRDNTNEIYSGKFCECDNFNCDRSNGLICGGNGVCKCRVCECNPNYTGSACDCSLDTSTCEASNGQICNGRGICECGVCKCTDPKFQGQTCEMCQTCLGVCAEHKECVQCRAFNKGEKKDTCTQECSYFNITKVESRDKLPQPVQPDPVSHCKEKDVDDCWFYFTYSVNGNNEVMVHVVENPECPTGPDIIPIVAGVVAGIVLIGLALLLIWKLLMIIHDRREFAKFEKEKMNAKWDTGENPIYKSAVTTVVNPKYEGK
Chain of UniProt Q92688 (Q92688 whole entry): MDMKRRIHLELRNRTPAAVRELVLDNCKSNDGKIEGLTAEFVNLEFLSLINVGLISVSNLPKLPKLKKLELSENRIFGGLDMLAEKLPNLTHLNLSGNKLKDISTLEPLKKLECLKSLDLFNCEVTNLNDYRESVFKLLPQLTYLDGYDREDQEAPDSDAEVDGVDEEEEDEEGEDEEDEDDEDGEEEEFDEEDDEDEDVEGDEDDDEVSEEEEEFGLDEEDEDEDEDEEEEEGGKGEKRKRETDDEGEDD
Chain of UniProt P25705 (P25705 whole entry): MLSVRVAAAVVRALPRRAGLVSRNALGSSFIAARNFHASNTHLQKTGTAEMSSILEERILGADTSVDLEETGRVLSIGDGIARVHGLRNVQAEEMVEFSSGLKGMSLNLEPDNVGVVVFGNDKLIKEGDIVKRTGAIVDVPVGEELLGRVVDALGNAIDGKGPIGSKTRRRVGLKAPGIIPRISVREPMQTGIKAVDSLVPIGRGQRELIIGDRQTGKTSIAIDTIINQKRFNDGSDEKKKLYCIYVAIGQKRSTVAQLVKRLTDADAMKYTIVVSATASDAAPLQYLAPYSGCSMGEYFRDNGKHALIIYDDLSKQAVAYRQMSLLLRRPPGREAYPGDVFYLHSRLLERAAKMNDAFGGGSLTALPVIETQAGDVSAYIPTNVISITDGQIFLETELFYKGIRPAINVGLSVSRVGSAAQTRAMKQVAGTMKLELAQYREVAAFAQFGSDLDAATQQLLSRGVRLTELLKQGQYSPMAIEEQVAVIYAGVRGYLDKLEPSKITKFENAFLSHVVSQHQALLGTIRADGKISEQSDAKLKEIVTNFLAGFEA
Chain of UniProt P14868 (P14868 whole entry): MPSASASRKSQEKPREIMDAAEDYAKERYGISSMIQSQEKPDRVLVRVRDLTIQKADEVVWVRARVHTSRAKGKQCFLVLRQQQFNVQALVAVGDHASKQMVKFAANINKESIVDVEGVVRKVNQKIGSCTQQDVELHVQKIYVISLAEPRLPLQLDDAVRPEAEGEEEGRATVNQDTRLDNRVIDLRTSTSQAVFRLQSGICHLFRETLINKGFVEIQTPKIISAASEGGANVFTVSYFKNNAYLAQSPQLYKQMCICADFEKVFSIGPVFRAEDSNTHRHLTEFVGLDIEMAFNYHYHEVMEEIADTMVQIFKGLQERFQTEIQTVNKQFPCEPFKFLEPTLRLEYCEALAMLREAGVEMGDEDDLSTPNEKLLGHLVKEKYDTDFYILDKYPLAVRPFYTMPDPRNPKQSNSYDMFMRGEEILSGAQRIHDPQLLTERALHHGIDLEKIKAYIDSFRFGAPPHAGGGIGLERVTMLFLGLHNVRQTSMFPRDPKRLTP
Chain of UniProt Q06830 (Q06830 whole entry): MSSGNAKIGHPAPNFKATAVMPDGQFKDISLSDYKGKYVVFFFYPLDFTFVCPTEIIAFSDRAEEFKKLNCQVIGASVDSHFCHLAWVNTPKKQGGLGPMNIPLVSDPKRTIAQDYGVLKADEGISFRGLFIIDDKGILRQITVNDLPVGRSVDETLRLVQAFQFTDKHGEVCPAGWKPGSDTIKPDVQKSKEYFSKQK
Chain of UniProt P01893 (P01893 whole entry): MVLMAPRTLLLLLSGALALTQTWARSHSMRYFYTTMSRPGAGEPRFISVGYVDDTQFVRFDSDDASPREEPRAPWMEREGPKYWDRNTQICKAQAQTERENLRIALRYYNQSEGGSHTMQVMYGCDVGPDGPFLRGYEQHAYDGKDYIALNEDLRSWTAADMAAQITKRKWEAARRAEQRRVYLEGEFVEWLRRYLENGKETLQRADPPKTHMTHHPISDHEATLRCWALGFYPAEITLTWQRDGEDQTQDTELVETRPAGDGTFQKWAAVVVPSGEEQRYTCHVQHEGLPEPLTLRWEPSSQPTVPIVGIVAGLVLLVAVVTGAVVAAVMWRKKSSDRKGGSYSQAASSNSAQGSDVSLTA
Chain of UniProt Q99623 (Q99623 whole entry): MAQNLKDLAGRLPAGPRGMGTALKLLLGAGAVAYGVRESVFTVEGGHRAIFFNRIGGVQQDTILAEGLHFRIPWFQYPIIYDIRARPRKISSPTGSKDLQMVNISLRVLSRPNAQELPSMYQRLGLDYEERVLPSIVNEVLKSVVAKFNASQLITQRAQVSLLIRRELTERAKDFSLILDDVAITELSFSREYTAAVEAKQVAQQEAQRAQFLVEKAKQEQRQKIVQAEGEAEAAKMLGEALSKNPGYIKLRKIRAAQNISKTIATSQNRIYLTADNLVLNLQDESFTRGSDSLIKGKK

Compound in this assay: C#CCNC(=O)CCSSCCC(=O)NCCc1ccc(C=O)c(C=O)c1
The assay is described as follows: lysine labeling ratio R10:1 (500 µM / 50 µM probe), SILAC-ABPP in living cells; higher = lower intrinsic lysine reactivity toward the probe, active = 2 or less. As to conditions: HeLa; probe concentrations 500 vs 50 µM. In outline:
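Each lysine carries an R value: the filtered median of MS1 peptide ratios of high probe to low probe, with the median then taken over forward and reverse replicates. These came from living SILAC light and heavy HeLa cells in PBS at room temperature labelled with an alkyne-tagged, disulfide-linked lysine probe at 500 µM or 50 µM, in forward and reverse swaps. The lysates were mixed, clicked to biotin-azide, trypsin-digested, captured on neutravidin, released by DTT, alkylated and run by LC-MS/MS on a TIMS-TOF Pro. The highest value allowed is 20.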
For the target UniProt P09758 (lysine site: K138), the “lysine labeling ratio R10:1” value is 5.06.

In the case of UniProt P55072 (lysine site: K148), the “lysine labeling ratio R10:1” value is 5.57.

As for “IARS (lysine site: K382) (UniProt P41252)”, the “lysine labeling ratio R10:1” value is 3.02.

On to UniProt Q99623 (lysine site: K147), for which the “lysine labeling ratio R10:1” value is 3.43.

With UniProt P01893 (lysine site: K210), the “lysine labeling ratio R10:1” value was 2.51.

As for “PRDX1 (lysine site: K109) (UniProt Q06830)”, the “lysine labeling ratio R10:1” value is 2.64.

Regarding “TKT (lysine site: K353) (UniProt P29401)”, the “lysine labeling ratio R10:1” value is 6.

Take “RPL28 (lysine site: K72) (UniProt P46779)”: the “lysine labeling ratio R10:1” value was 2.12.

As to “ITGB1 (lysine site: K93) (UniProt P05556)”, the “lysine labeling ratio R10:1” value was 2.06.

For “DSG2 (lysine site: K141) (UniProt Q14126)”, the “lysine labeling ratio R10:1” value was 4.68.

As to “ENAH (lysine site: K559) (UniProt Q8N8S7)”, the “lysine labeling ratio R10:1” value was 2.92.

As to “RPL14 (lysine site: K103) (UniProt P50914)”, the “lysine labeling ratio R10:1” value is 3.31.

With “DARS (lysine site: K40) (UniProt P14868)”, the “lysine labeling ratio R10:1” value was 2.54.

Turning to UniProt Q14574 (lysine site: K662), the “lysine labeling ratio R10:1” value was 1.83 (active).

Consider UniProt P06576 (lysine site: K264), for which the “lysine labeling ratio R10:1” value is 4.08.

On to “NPR3 (lysine site: K127) (UniProt P17342)”, for which the “lysine labeling ratio R10:1” value was 4.43.

For UniProt P05787 (lysine site: K472), the “lysine labeling ratio R10:1” value was 2.67.

As to “ANP32B (lysine site: K68) (UniProt Q92688)”, the “lysine labeling ratio R10:1” value is 1.78 (active).

As for UniProt P25705 (lysine site: K161), the “lysine labeling ratio R10:1” value is 3.49.

Consider UniProt Q6ZMR3 (lysine site: K155), for which the “lysine labeling ratio R10:1” value is 2.54.

With “ANPEP (lysine site: K923) (UniProt P15144)”, the “lysine labeling ratio R10:1” value was 2.33.

On to “L1CAM (lysine site: K56) (UniProt P32004)”, for which the “lysine labeling ratio R10:1” value was 3.74.

As for “LMO7 (lysine site: K1496) (UniProt Q8WWI1)”, the “lysine labeling ratio R10:1” value is 2.11.
